Measured values published in PubChem BioAssay (NCI).
About 83,000 compounds went through this panel and 20% of them were active in at least one assay; those are over-represented in the sample as a whole.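 The endpoint reported here, percent growth, reads 100 for growth as untreated, 0 for no net growth and -100 for all cells dead.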 Unmarked numbers belong to inactive results. Activity calls are given as the source filed them.

The compounds below were run on IGROV1 ovarian (assay: NCI-60 one-dose screen, 48 h (100 = growth as untreated, 0 = no growth, -100 = all killed)). Settings: 10 µM unless noted.
Method: Growth inhibition of the IGROV1 human tumor cell line is measured as a screen for anti-cancer activity. Cells are grown in 96 well plates and exposed to the test compound for 48 hours. Compounds are tested at a single concentration, which is 10^-5 M for most compounds. The reported endpoint is percent growth (GI% or GIPRCNT), where numbers from 0 - 100% represent growth inhibition, and numbers from -100% - 0 represent cell death. For example, a value of 40 represents 60% growth inhibition. A value of 0 means no net growth occurred over the course of the experiment. A value of -40 indicates 40% of cells at the beginning of the experiment died by the end of the experiment. A value of -100 means all cells are dead at the end of the experiment.
NCI-60 Human Tumor Cell Lines Screen was performed using the standard one-dose NCI protocol, which is described in more detail at https://dtp.cancer.gov/discovery_development/nci-60/default.htm.
Compounds with GIPRCNT values below 10 were considered active. Activity score was based on GIPRCNT using the following formula: […]
Score is 0 for GIPRCNT values of 100 or above, 50 for GIPRCNT values of 0, and 100 for GIPRCNT values of -100.

SMILES	growth
O=C(OCC1CCCO1)c1ccc([N+](=O)[O-])cc1 (stereo not given)	101%
Oc1cccc(CNC2CCCCC2)c1	108%
CCOC(=O)c1ccc(Nc2sc(C(=O)c3ccc(Br)cc3)c(N)c2C#N)cc1	31.3%
S=CN1CCCCC1	109%
Cn1c(=O)c2[nH]c(CC(=O)O)nc2n(C)c1=O	103%
COC(=O)C1(CC(C)=O)NC(=S)NC(=O)C1C#N (stereo not given)	111%
O=C(NCc1ccccc1)/C(=C/c1ccccc1)NC(=O)c1ccccc1	104%
Cc1onc(-c2c(F)cccc2Cl)c1-c1ncc(-c2ccc(Br)cc2)o1	36.8%
O=[n+]1ccn([O-])c2ccccc21	106%
COC(=O)Cc1cc(COC(C)=O)ccc1C	107%
CCOC(=O)CSCCC#N	107%
CCOc1ccccc1NC(=O)CCl	-12% (active)
CCCC1OC(c2ccco2)OCC1CC (stereo not given)	95.1%
Cc1ccc(/C=N/NC(N)=S)s1	113%
Cc1ccc(NC(=O)c2ccccc2Cl)cc1	93.8%
Nc1ncnc(Nc2ccccc2)n1	102%
CCOC(=O)c1cc(C)[nH]c(=O)c1C#N	118%
COc1cc(OC)c(NC(=O)C(Sc2nc(C)cc(C)c2C#N)c2ccccc2)cc1Cl (stereo not given)	93.4%
CN=S(=O)(OCCCCCOS(=O)(=NC)c1ccc(C)cc1)c1ccc(C)cc1 (stereo not given)	13.6%
CC(O)C(F)(F)C(F)(F)C(F)(F)F (stereo not given)	114%

SMILES	growth
CCCCc1ccc2nc(NC(=O)OC)[nH]c2c1	15.8%
CC(=O)N(CCCCCCN(C(C)=O)C(C)=O)C(C)=O	108% [100 µM]
O=c1cc(Cl)nc2ccccn12	96.5%
O=C(Nc1ccccc1)c1ccco1	105%
CS(=O)(=O)c1ccc(/C=C\C(=O)O)cc1	120%
CC(=O)C1C(=O)C(=O)N(c2ccc(Cl)c(Cl)c2)C1=O (stereo not given)	98.6%
Cc1ccc(S(=O)(=O)Oc2ccc3sc4c(CO)ccc(NCCN(C)C)c4c(=O)c3c2)cc1	-74.1% [100 µM] (active)
CC(CO)(CO)C(=O)O	126%
Cc1cc(Cl)cc(Cc2cc(Cl)cc(C)c2O)c1O	33.1%
O=C(O)CSCC(=O)Nc1cc(C(F)(F)F)ccc1Cl	112%
Nc1ccc(F)c(Cl)c1F	116%
CC(=O)NCNC(C)=O	113%
CCOc1ccc(C(=O)NCC(C)C)cc1	110%
N#Cc1ccc2nc[nH]c2c1	115%
C=CCc1cc(OC)c(O)c(OC)c1	113%
O=[N+]([O-])c1c(O)c(CNCCCO)cc(CNCCCO)c1O	2.99% (active)
CCCCCCCCNC(=O)C(C)C	107%
Clc1cccc(Cl)c1CSc1nc2ccccc2n2cccc12	76.4%
Cc1ccc(C(C)C)c(OCC(=O)O)c1	109%
Ic1cccs1	105%
